In PubChem BioAssay AID1159580 (chemical genetic matrix, 2015):
Where “and” joins values, the source holds several entries; their conditions need not be identical. Equal values may be shown once. Among all 5,500 compounds or so, about 2,000 (36%) were called active. Inconclusive results (about 18%) are left out. Cut-off read from the data, not from the text of the source: active = normalized growth mostly below about 0.91 (no sharp cut-off); inconclusive = no clear call, values can overlap the other calls; inactive = mostly above about 0.92. The list shows a part of the results.

Assay: chemical genetic growth profiling, strain panel (AID 1159580);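 note: tested at 20 µM; growth read once vehicle control cultures reached saturation at 30 °C; 1 = growth at the plate median or of vehicle wells; lower values mean less growth of the strain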
Details: S. cerevisiae deletion strains, growth OD

Measured: normalized growth

Nc1ccn(C2O[C@H](CO)[C@@H](O)[C@H]2O)c(=O)n1 (some centres undefined)
inactive: locus YAL021C, strain ccr4, hits give low values 0.985 | locus YAL026C, strain drs2, hits give low values 0.983 | locus YAL030W, strain snc1, hits give low values 0.982 | locus YBL061C, strain skt5, hits give low values 0.996 | locus YBR009C, strain hhf1, hits give low values 0.997 | locus YBR021W, strain FUR4, hits give low values 1.02 | locus YBR023C, strain chs3, hits give low values 1 | locus YBR171W, strain sec66, hits give low values 0.991 | locus YBR229C, strain ROT2, hits give low values 0.997 | locus YBR231C, strain swc5, hits give low values 0.987 | locus YBR279W, strain paf1, hits give low values 0.995 | locus YCL011C, strain gbp2, hits give low values 0.991 | locus YCL016C, strain dcc1, hits give low values 1 | locus YCL029C, strain bik1, hits give low values 1.01 | locus YCL061C, strain MRC1, hits give low values 0.992 | locus YCL069W, strain vba3, hits give low values 0.992 | locus YCR088W, strain abp1, hits give low values 0.985 | locus YDL005C, strain med2, hits give low values 0.983 | locus YDL035C, strain GPR1, hits give low values 1.01 | locus YDL040C, strain nat1, hits give low values 0.987 | locus YDL074C, strain BRE1, hits give low values 1.03 | locus YDL101C, strain DUN1, hits give low values 1.02 | locus YDL185W, strain tfp1, hits give low values 1.03 | locus YDL192W, strain arf1, hits give low values 1.01 | locus YDR001C, strain nth1, hits give low values 0.977 | locus YDR069C, strain doa4, hits give low values 0.992 | locus YDR101C, strain arx1, hits give low values 1.03 | locus YDR137W, strain rgp1, hits give low values 0.982 | locus YDR150W, strain NUM1, hits give low values 0.962 | locus YDR159W, strain sac3, hits give low values 0.982 | locus YDR162C, strain NBP2, hits give low values 1 | locus YDR195W, strain ref2 0.974 | locus YDR297W, strain sur2, hits give low values 0.982 | locus YDR318W, strain mcm21, hits give low values 0.998 | locus YDR334W, strain swr1, hits give low values 0.981 | locus YDR335W, strain msn5, hits give low values 0.982 | locus YDR388W, hits give low values 1 | locus YDR392W, strain spt3, hits give low values 0.995 | locus YDR502C, strain sam2, hits give low values 1.01 | locus YEL003W, strain gim4, hits give low values 0.99 | locus YEL037C, strain rad23, hits give low values 0.991 | locus YEL061C, strain CIN8 (second series), hits give low values 0.983 | locus YEL061C, strain CIN8, hits give low values 1.01 | locus YER015W, strain faa2, hits give low values 1.01 | locus YER016W, strain bim1, hits give low values 0.987 | locus YER110C, hits give low values 1.01 | locus YER111C, strain swi4, hits give low values 0.982 | locus YER155C, strain BEM2 (second series), hits give low values 0.975 | locus YER155C, strain BEM2, hits give low values 1 | locus YER167W, strain BCK2, hits give low values 0.987 | locus YFR010W, strain ubp6, hits give low values 0.972 | locus YGL078C, strain dbp3, hits give low values 1.01 | locus YGL086W, strain mad1, hits give low values 1.03 | locus YGL167C, strain pmr1, hits give low values 0.997 | locus YGL173C, strain kem1, hits give low values 0.995 | locus YGL227W, strain vid30, hits give low values 0.993 | locus YGL240W, strain doc1, hits give low values 1.01 | locus YGL248W, strain PDE1, hits give low values 0.991 | locus YGL253W, strain hxk2, hits give low values 0.996 | locus YGR078C, strain PAC10, hits give low values 1.02 | locus YGR135W, strain pre9, hits give low values 1 | locus YGR252W, strain gcn5, hits give low values 0.993 | locus YHR013C, strain ard1, hits give low values 1.01 | locus YHR027C, strain rpn1, hits give low values 0.989 | locus YHR030C, strain SLT2, hits give low values 1.01 and 1 | locus YHR079C, strain IRE1 (second series), hits give low values 1 | locus YHR079C, strain IRE1, hits give low values 0.995 | locus YHR094C, strain hxt1, hits give low values 1.01 | locus YHR129C, strain ARP1, hits give low values 1.01 | locus YHR142W, strain chs7, hits give low values 0.999 | locus YHR200W, strain rpn10, hits give low values 1.02 | locus YIL066C, strain RNR3, hits give low values 0.995 | locus YIL073C, strain SPO22, hits give low values 1.02 | locus YIL125W, strain kgd1, hits give low values 1.01 | locus YIR030C, strain dcg1, hits give low values 1.01 | locus YJL092W, strain hpr5, hits give low values 0.988 | locus YJL095W, strain BCK1 (second series), hits give low values 0.995 | locus YJL095W, strain BCK1, hits give low values 1.06 and 1 | locus YJL115W, strain asf1, hits give low values 0.975 | locus YJL129C, strain trk1, hits give low values 0.995 | locus YJL134W, strain LCB3, hits give low values 0.999 | locus YJL154C, strain vps35, hits give low values 0.978 | locus YJL164C, strain tpk1, hits give low values 1 | locus YJL166W, strain qcr8, hits give low values 0.999 | locus YJL168C, strain set2, hits give low values 0.999 | locus YJL187C, strain SWE1 (second series), hits give low values 1.04 | locus YJL187C, strain SWE1, hits give low values 0.987 | locus YJR043C, strain POL32, hits give low values 1 | locus YJR066W, strain TOR1, hits give low values 0.909
